The source of these data is the supplement of paper PMC8728848.

Common to all, as to test: glycan array binding signal (z-score within array); higher = stronger binding
Holding throughout (conditions): glycan notation: IUPAC condensed, linker removed

One assay addresses Fuc(a1-2)Gal. The essentials: (§1)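 Negative Z-scores can be read as non-binding. The Z-score is calculated within each array and then averaged across arrays of one protein sequence at different concentrations or buffers and across linkers. Arrays, 3228 in all, were curated from the Consortium for Functional Glycomics database and kept only where the protein sequence was available.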

The next assay deals with Fuc(a1-2)[Gal(a1-3)]Gal. The essentials: as §1
The target of assay [1] is Fuc(a1-3)[Gal3S(b1-4)]Glc6S. The essentials:
as §1

For a further assay, the target named is Gal(a1-3)GalNAc. The essentials:
as §1

The target in another assay is Gal(a1-4)Gal(b1-4)Glc. The essentials:
as §1

Another assay has as its target Gal(a1-4)GlcNAc. The method in brief:
as §1

Another assay deals with Gal(b1-2)Gal. The essentials: as §1
For assay [2], the target named is Gal(b1-4)GalNAc(a1-3)[Fuc(a1-2)]Gal(b1-4)GlcNAc. The method in brief: as §1
Assay [3] deals with Gal(b1-4)GlcNAc(b1-3)GalNAc. The method in brief:
as §1

In the next assay the target is Gal3S(b1-4)GlcNAc. The method in brief: as §1
In assay [4] the target is Gal3S(b1-4)[Fuc(a1-3)]Glc. The method in brief:
as §1

For a further assay, the target named is GalNAc(b1-4)GlcNAc. The method in brief: as §1
Another assay deals with GlcA(b1-3)Gal. The method in brief:
as §1

The target of assay [5] is GlcNAc(b1-4)GlcNAc(b1-4)GlcNAc(b1-4)GlcNAc(b1-4)GlcNAc(b1-4)GlcNAc. The essentials:
as §1

The target in assay [6] is Neu5Ac(a2-3)Gal(b1-3)GalNAc. The essentials:
as §1

Assay [7] addresses Neu5Ac(a2-3)Gal(b1-3)GalNAc(b1-3)Gal(a1-4)Gal(b1-4)Glc. The method in brief:
as §1

Assay [8] concerns the target Neu5Ac(a2-3)Gal(b1-3)GalNAc(b1-4)[Neu5Ac(a2-3)]Gal(b1-4)Glc. The essentials:
as §1

Assay [9] deals with Neu5Ac(a2-3)Gal(b1-3)[Neu5Ac(a2-6)]GalNAc. The method in brief:
as §1

In a further assay the target is Neu5Ac(a2-3)Gal(b1-4)Glc. The method in brief:
as §1

In assay [10] the target is Neu5Ac(a2-3)Gal(b1-4)GlcNAc(b1-2)Man(a1-3)[GlcNAc(b1-2)Man(b1-4)GlcNAc(b1-2)Man(a1-6)]Man(b1-4)GlcNAc(b1-4)GlcNAc. The essentials:
as §1

Assay [11] concerns the target Neu5Ac(a2-3)Gal(b1-4)GlcNAc(b1-6)[Neu5Ac(a2-3)Gal(b1-3)]GalNAc. The method in brief: as §1
The target of assay [12] is Neu5Ac(a2-3)Gal(b1-4)GlcNAc6S. The essentials:
as §1

Assay [13] addresses Neu5Ac(a2-3)Gal(b1-4)[Fuc(a1-3)]GlcNAc(b1-3)Gal(b1-4)[Fuc(a1-3)]GlcNAc(b1-3)Gal(b1-4)[Fuc(a1-3)]GlcNAc. The method in brief: as §1
Assay [14] concerns the target Neu5Ac(a2-3)GalNAc(b1-4)GlcNAc. The method in brief:
as §1

The target of assay [15] is Neu5Ac(a2-6)Gal(b1-4)GlcNAc(b1-2)Man(a1-3)[GlcNAc(b1-2)Man(a1-6)]Man(b1-4)GlcNAc(b1-4)GlcNAc. The method in brief: as §1
The target in assay [16] is Neu5Ac(a2-6)Gal(b1-4)GlcNAc(b1-2)Man(a1-6)[GlcNAc(b1-2)Man(a1-3)]Man(b1-4)GlcNAc(b1-4)GlcNAc. The method in brief: as §1
Assay [17] deals with Neu5Ac(a2-6)GalNAc(b1-4)GlcNAc. The method in brief: as §1
Assay [18] has as its target Neu5Ac(a2-3)Gal(b1-4)[Fuc(a1-3)]GlcNAc(b1-6)[Gal(b1-3)]GalNAc. The essentials:
as §1

Assay [19] deals with Neu5Ac(a2-6)Gal(b1-4)GlcNAc(b1-2)Man(a1-3)[Gal(b1-4)GlcNAc(b1-2)Man(a1-6)]Man(b1-4)GlcNAc(b1-4)GlcNAc. The essentials:
as §1

Assay [20] has as its target Neu5Ac(a2-6)GlcNAc(b1-4)GlcNAc. The essentials:
as §1

Assay [21] concerns the target Neu5Gc(a2-3)Gal(b1-3)[Fuc(a1-4)]GlcNAc. The essentials: as §1

About 410 targets per protein were measured; listed, in parts, are those with the strongest signals and a random draw of the rest.

B1: LYVE-1 (Homo sapiens), Q9Y5Y7 (protein)
chain: MARCFSLVLLLTSIWTTRLLVQGSLRAEELSIQVSCRIMGITLVSKKANQQLNFTEAKEACRLLGLSLAGKDQVETALKASFETCSYGWVGDGFVVISRISPNPKCGKNGVGVLIWKVPVSRQFAAYCYNSSDTWTNSCIPEIITTKDPIFNTQTATQTTEFIVSDSTYSVASPYSTIPAPTTTPPAPASTSIPRRKKLICVTEVFMETSTMSTETEPFVENKAAFKNEAAGDPEVKFNWYVDGVEVHNAKPREEQYNSTYRVVSLVTVLHQDWLNGKEYKCKVSNKALPAPIEKTISKAKGQPREPQVYTLPPSRDELTKNQVSLTCLVKGFYPSDIAVEWESNGQPENNYKTTPPVLDSDGSFFLYSKLTVDKSRWQQGNVFSCSVMHEALHNHYTQRSLSLSPGK
As for B1, the “glycan array binding signal (z-score)” value with Fuc(a1-2)Gal is -0.222; in the assay with Fuc(a1-2)[Gal(a1-3)]Gal it was 0.242; in assay [1], -0.066; in the assay with Gal(a1-3)GalNAc it was -0.27; in the assay with Gal(a1-4)Gal(b1-4)Glc, -0.09; with Gal(a1-4)GlcNAc, -0.269. In addition, the “glycan array binding signal (z-score)” value with Gal(b1-2)Gal was -0.409; in assay [2] it was -0.338; in assay [3] it was -0.411; with Gal3S(b1-4)GlcNAc it was -0.036; in assay [4] it was -0.34; with GalNAc(b1-4)GlcNAc, -0.259. In addition, the “glycan array binding signal (z-score)” value is -0.466 in the assay with GlcA(b1-3)Gal; -0.624 in assay [5]; 3.93 in assay [6]; 1.74 in assay [7]; 4.82 in assay [8]; 0.133 in assay [9]. Further, the “glycan array binding signal (z-score)” value in the assay with Neu5Ac(a2-3)Gal(b1-4)Glc was 0.324; in [10], -0.128; in [11] it was 6.79; in assay [12], -0.351; in assay [13] it was 5.13; in [14] it was 3.73. In addition, the “glycan array binding signal (z-score)” value in [15] is -0.596; in [16], -0.436; in [17] it was 2.4.

B2: Protectin (Homo sapiens), P13987 (protein)
chain: MGIQGGSVLFGLLLVLAVFCHSGHSLQCYNCPNPTADCKTAVNCSSDFDACLITKAGLQVYNKCWKFEHCNFNDVTTRLRENELTYYCCKKDLCNFNEQLENGGTSLSEKTVLLLVTPFLAAAWSLHP
Consider B2, for which the “glycan array binding signal (z-score)” value in assay [18] is -0.153; in [19], -1.94; in [20], -0.361; in assay [21], 0.087.
